Data: PubChem BioAssay (NCATS)
Results filed as inconclusive are left out. A call without a number means that no potency is given here. Activity calls are given as the source filed them. Unless noted, calls follow the shape of the dose curve; as a rule, active = well fitted curve in the direction sought with a large enough effect; inconclusive = small, poorly fitted or top-dose-only effect, or another doubt; inactive = no such curve, though single readings can be large; an effect the other way counts as inactive or inconclusive.

Assays:
[1] = HPAF-II Cancer Cell Toxicity qHTS against the NCATS CANVASS Library (AID 1347346); also: nearly all actives have a fitted effect of over 55% in size; also: potency is read from the fitted curve at half-maximal effect
Method in brief: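 Luminescence from CellTiter-Glo, added after 72 h compound exposure and a 15 min room-temperature incubation, served as the viability readout. HPAF-II cells (1000/well) received an 11-point concentration series.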

[2] = U-118MG Cancer Cell Toxicity qHTS against the NCATS CANVASS Library (AID 1347351); also: potency is read from the fitted curve at half-maximal effect
Method in brief: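 Toxicity is measured over 72 h of compound exposure at 37 degrees C under 5% CO2. Each well holds 1000 cells, pre-incubated for 4 hours before dosing across an 11-point range. CellTiter-Glo luminescence gives viability.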

[3] = A2780 Cisplatin Sensitive Ovarian Cancer Cell Toxicity qHTS against the NCATS CANVASS Library (AID 1347353); also: nearly all actives have a fitted effect of over 60% in size; also: potency is read from the fitted curve at half-maximal effect
Method in brief: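 Luminescent ATP content (ATPLite, 10 min at room temperature) served as the read-out after cells had been exposed to compounds for 72 hours at 37 °C. Dosing followed an 11-point concentration series.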

[4] = HEK-293 Cancer Cell Toxicity qHTS against the NCATS CANVASS Library (AID 1347355); also: nearly all actives have a fitted effect of over 65% in size; also: potency is read from the fitted curve at half-maximal effect
Method in brief: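 Luminescent ATP read-out (CellTiter-Glo, 15min at room temperature) measures survival after cells face an 11-point compound series for 72 hours at 37 degrees C/5% CO2.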

[5] = KB-3-1 Cancer Cell Toxicity qHTS against the NCATS CANVASS Library (AID 1347366); also: nearly all actives have a fitted effect of over 75% in size; also: potency is read from the fitted curve at half-maximal effect
Method in brief: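 500 KB-3-1 cells/well; compounds pin-transferred, 11-pnt series; 72 hr, 37C/5% CO2; CellTiter-Glo, 10 min RT; luminescence read-out.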

[6] = target: Nuclear receptor subfamily 1 group I member 3 (Homo sapiens) (UniProt Q14994); experiment: qHTS for Constitutive Androstane Receptor (CAR) Antagonist screened against the NCATS CANVASS Library (AID 1347372); also: potency is read from the fitted curve at half-maximal effect
Sequence of Nuclear receptor subfamily 1 group I member 3 (Homo sapiens) (Q14994 whole entry, looked up): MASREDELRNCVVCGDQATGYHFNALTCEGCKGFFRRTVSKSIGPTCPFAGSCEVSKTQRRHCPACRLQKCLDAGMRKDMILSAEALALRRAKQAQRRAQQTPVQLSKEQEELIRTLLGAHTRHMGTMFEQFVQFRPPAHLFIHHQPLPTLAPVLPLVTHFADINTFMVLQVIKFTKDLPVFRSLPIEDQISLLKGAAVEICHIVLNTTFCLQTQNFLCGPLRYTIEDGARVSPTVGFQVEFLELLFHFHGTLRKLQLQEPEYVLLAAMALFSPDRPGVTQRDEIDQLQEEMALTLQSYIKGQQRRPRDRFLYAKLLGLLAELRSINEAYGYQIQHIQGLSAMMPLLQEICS
Method in brief: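 HepG2-CYP2B6-hCAR double-stable cells plated, 4hr attach; cpd pin-transferred; CITCO 50 nM final; 24hr 37C/5% CO2; CellTiter-Fluor 1hr (fluorescence), then ONE-Glo luminescence.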

[7] = qHTS for Hypoxia signaling pathway (HIF-1) agonists against the NCATS CANVASS Library (AID 1347375)
Method in brief: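 ME-180 HRE-bla reporter cells; 2,000/well, 0.5% dialyzed FBS; cpd added after 5 h, 17 h 37C/5% CO2; CCF4-AM 2 h RT; FRET 460/530 nm; CellTiter-Glo viability same wells, 30 min.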

[8] = DH5-alpha competent E. coli microbial cell viability qHTS against the NCATS CANVASS Library (AID 1347377); conditions: outcome: dose series up to 46.1 µM unless noted
Method in brief: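 qHTS, 11-pt; E. coli DH5-alpha, 0.2 OD; o/n 37C/5% CO2; BacTiter-Glo, 20 min RT; luminescence.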

[9] = qHTS for H2AX Agonists against the NCATS CANVASS Library (AID 1347378); also: potency is read from the fitted curve at half-maximal effect
Method in brief: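 TR-FRET readout (ex 320 nm, em 665/620 nm ratio) of phospho-H2AX (S139) in CHO-K1 lysates. Cells treated 3 hr at 37C with compound titration, 0.76% DMSO; lysis 30 min, antibody detection 24 hr at RT.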

[10] = qHTS for Inflammasome Signaling Inhibitors: IL-1-beta AlphaLISA screen against the NCATS CANVASS Library (AID 1347379);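 also: human THP-1 cells primed with LPS then triggered with ATP; secreted IL-1B measured as AlphaLISA emission at 615 nm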; also: potency is read from the fitted curve at half-maximal effect
Method in brief: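 THP-1 cells pretreated 1 hr with compound (up to 57.5 uM final), then stimulated with LPS (250 ng/mL final) and ATP (1.25 mM final). Secreted IL-1B measured by AlphaLISA after 16 hr; glyburide as positive control.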

[11] = qHTS for Activators of p53 Stress Response Pathway screened against the NCATS CANVASS Library (AID 1347388); also: potency is read from the fitted curve at half-maximal effect
Method in brief: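 Beta-lactamase reporter driven by p53 response elements in HCT-116 cells, read as the 460 nm/530 nm emission ratio after CCF4 loading, following 16 h of exposure to an 11-point series. Cell viability was measured in the same wells by CellTiter-Glo luminescence.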

[12] = qHTS assay for small molecule disruptors of mitochondrial membrane potential screened against the NCATS CANVASS Library (AID 1347389); also: nearly all actives have a fitted effect of over 60% in size; also: potency is read from the fitted curve at half-maximal effect
Method in brief: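 HepG2, 2,000 cells/well, attached overnight; compound 1 hr, 37C, 5% CO2; Mito-MPS dye 30 min, 37C; fluorescence 535 nm (monomer) and 590 nm (aggregate); decreased 590/535 ratio = depolarization.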

[13] = Vero-766 cells viability qHTS against the NCATS CANVASS Library: Counterscreen for Zika virus inhibition assay (AID 1347394); also: nearly all actives have a fitted effect of over 60% in size; also: potency is read from the fitted curve at half-maximal effect
Method in brief: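 CellTiter-Glo luminescence, lower signal indicating cytotoxicity. Vero 766 cells without Zika virus, 1000 cells/well, plated overnight, then treated 72 h at 37C across an 11-point series.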

[14] = Viability qHTS for inhibitors of the SERCaMP assay screened against the NCATS CANVASS Library (AID 1347400); also: nearly all actives have a fitted effect of over 70% in size; also: potency is read from the fitted curve at half-maximal effect
Method in brief: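 SH-SY5Y SERCaMP MJH297 cells, 1000/well; 4 h settle, 37C/5% CO2; pin-transferred cpds; 48 h; CellTiter-Glo lum. Pos ctrl bortezomib 0.0001 - 4.6 uM.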

[15] = qHTS for inhibitors of Rabies Virus screened against the NCATS CANVASS Library (AID 1347402; calls by dose curve; also: series mostly up to about 46 µM)
[16] = HEK293 24hr Apoptosis Induction qHTS against the NCATS CANVASS Library (AID 1347359)
Method in brief: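 Caspase-3/7 activation measured as luminescence from the DEVD-based Caspase-Glo reagent, 15 min at room temperature, following 24-hour compound treatment of HEK293 cells.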

[17] = test system: NAD(P)H diaphorase (Clostridium kluyveri); experiment: Diaphorse counterscreen qHTS: Assay Interference Panel against the NCATS CANVASS Library (AID 1347362); also: potency is read from the fitted curve at half-maximal effect
Method in brief: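 Counterscreen for coupling-enzyme interference: resorufin fluorescence from resazurin/NADH turnover, read after 5 min at room temperature. Compounds were tested over an 11-point series after 15 min dark preincubation with diaphorase in PBS-Tween.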

[18] = SDT Cancer Cell Toxicity qHTS against the NCATS CANVASS Library (AID 1347365); also: nearly all actives have a fitted effect of over 60% in size; also: potency is read from the fitted curve at half-maximal effect
Method in brief: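 qHTS, SDT dog glioma line, 500 cells/well; cpds 11 pts; 72 hr, 37C, 5% CO2; CellTiterGlo ATP luminescence.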

[19] = qHTS for Hypoxia signaling pathway (HIF-1) antagonists against the NCATS CANVASS Library (AID 1347374); also: nearly all actives have a fitted effect of over 60% in size; also: potency is read from the fitted curve at half-maximal effect
Method in brief: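 HRE-bla ME-180 cells in medium with 0.5% dialyzed FBS received compounds (11-point series) plus CoCl2 (60 uM addition stock) for 17 hrs at 37C. Beta-lactamase activity read with CCF4 (405 nm ex, 460/530 nm em); CellTiter-Glo viability measured in same wells.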

SMILES: CC(C)CC1C(=O)O[C@H](C(C)C)C(=O)N(C)C(CC(C)C)C(=O)O[C@@H](C(C)C)C(=O)N(C)C(CC(C)C)C(=O)O[C@H](C(C)C)C(=O)N(C)C(CC(C)C)C(=O)O[C@@H](C(C)C)C(=O)N1C (stereo partly specified)
- Potency [1]: 5950 nM (active)
- Potency [2]: inactive
- Potency [3]: 5260 nM (active)
- Potency [4]: 2350 nM (active)
- Potency [5]: 9350 nM (active)
- Potency [6]: 20900 nM (active)
- outcome [7]: inactive
- outcome [8]: inactive
- Potency [9]: inactive
- Potency [10]: inactive
- Potency [11]: inactive
- Potency [12]: 7410 nM (active)
- Potency [13]: 11700 nM (active)
- Potency [14]: 42800 nM (active)
- outcome [15]: inactive

SMILES: O[C@H]1C=C[C@@]23CCN(Cc4cc5c(cc42)OCO5)[C@@H]3C1
- Potency [1]: inactive
- Potency [2]: inactive
- Potency [3]: inactive
- Potency [4]: inactive
- outcome [16]: inactive
- Potency [17]: inactive
- Potency [18]: inactive
- Potency [5]: inactive
- Potency [6]: inactive
- Potency [19]: inactive
- outcome [7]: inactive
- outcome [8]: inactive
- Potency [9]: inactive
- Potency [10]: inactive
- Potency [11]: inactive
- Potency [12]: inactive
- Potency [13]: inactive
- Potency [14]: inactive
- outcome [15]: inactive

SMILES: COC1C(O)C(C)OC(OC2C(Oc3cccc4c(O)c5c(=O)oc6ccc(C)c7c(=O)oc(c34)c5c67)OC(C)C(O)C2O)C1O (stereo unspecified)
- Potency [2]: inactive
- Potency [3]: 3320 nM (active)
- Potency [4]: 14800 nM (active)
- outcome [16]: inactive
- Potency [18]: 11800 nM (active)
- Potency [6]: 11700 nM (active)
- outcome [8]: inactive
- Potency [9]: 27300 nM (active)
- Potency [10]: 27300 nM (active)
- Potency [11]: 10500 nM (active)
- Potency [14]: 34000 nM (active)
- outcome [15]: inactive

SMILES: CO[C@H]1C[C@H](O[C@H]2[C@@H](O)C[C@H](O[C@H]3CC[C@]4(C=O)[C@H]5CC[C@]6(C)C(C7=CC(=O)OC7)CC[C@]6(O)[C@@H]5CC[C@]4(O)C3)O[C@@H]2C)O[C@H](C)[C@H]1O[C@H]1C[C@@H](OC)[C@@H](O[C@@H]2O[C@H](CO)[C@@H](O)[C@H](O)[C@H]2O)[C@@H](C)O1 (stereo partly specified)
- Potency [1]: 376 nM (active)
- Potency [2]: 188 nM (active)
- Potency [3]: 83.3 nM (active)
- Potency [4]: 118 nM (active)
- outcome [16]: inactive
- Potency [17]: inactive
- Potency [18]: 148 nM (active)
- Potency [5]: 187 nM (active)
- Potency [6]: 417 nM (active)
- Potency [19]: 118 nM (active)
- outcome [7]: inactive
- outcome [8]: inactive
- Potency [9]: inactive
- Potency [10]: 1530 nM (active)
- Potency [12]: inactive
- Potency [14]: 135 nM (active)

SMILES: CO[C@H]([C@@H](C)[C@H]1O[C@]1(C)C[C@H](C)/C=C/C=C(\C)[C@H]1O[C@@H](CC(=O)O)CC[C@@H]1C)[C@@H](C)O
- Potency [1]: 26.6 nM (active)
- Potency [3]: 5.3 nM (active)
- Potency [4]: 20.9 nM (active)
- outcome [16]: inactive
- Potency [17]: inactive
- Potency [18]: 14.8 nM (active)
- Potency [5]: 26.4 nM (active)
- Potency [6]: inactive
- outcome [7]: inactive
- outcome [8]: inactive
- Potency [9]: inactive
- Potency [10]: 38.5 nM (active)
- Potency [11]: 14.8 nM (active)
- Potency [12]: inactive
- Potency [14]: 48 nM (active)
- outcome [15]: inactive

SMILES: CO[C@@]12c3c(C)cc(O)c4c(=O)occ(c34)C(=O)[C@@H]1[C@]13COC(=O)c4c(O)cc(C)c(c41)C(=O)[C@H]2[C@@H]3OC(C)=O
- Potency [2]: inactive
- Potency [4]: inactive
- outcome [16]: inactive
- Potency [18]: inactive
- Potency [5]: inactive
- Potency [6]: inactive
- Potency [19]: inactive
- outcome [7]: inactive
- outcome [8]: inactive
- Potency [9]: inactive
- Potency [10]: inactive
- Potency [11]: inactive
- Potency [12]: 16600 nM (active)
- Potency [13]: inactive
- Potency [14]: inactive
- outcome [15]: inactive

SMILES: C[N+](C)(C)CCc1c[nH]c2ccccc12
- Potency [1]: inactive
- Potency [2]: inactive
- Potency [3]: inactive
- Potency [4]: inactive
- outcome [16]: inactive
- Potency [17]: inactive
- Potency [18]: inactive
- Potency [5]: inactive
- Potency [6]: inactive
- Potency [19]: inactive
- outcome [7]: inactive
- outcome [8]: inactive
- Potency [9]: inactive
- Potency [10]: inactive
- Potency [11]: inactive
- Potency [12]: inactive
- Potency [13]: inactive
- Potency [14]: inactive
- outcome [15]: inactive

SMILES: CC1(C)CC[C@]2(CO)CC[C@]3(C)C(=CCC4[C@@]5(C)CC[C@H](O)C(C)(C)C5CC[C@]43C)C2C1 (stereo partly specified)
- outcome [15]: inactive

SMILES: C/C=C1/CN2CC[C@@]34c5ccccc5N(C)[C@@H]3[C@@H]2C[C@@H]1[C@H]4C(=O)OC
- Potency [1]: inactive
- Potency [2]: inactive
- Potency [3]: inactive
- Potency [4]: inactive
- outcome [16]: inactive
- Potency [17]: inactive
- Potency [5]: inactive
- Potency [6]: inactive
- Potency [19]: inactive
- outcome [7]: inactive
- outcome [8]: inactive
- Potency [9]: inactive
- Potency [10]: inactive
- Potency [11]: inactive
- Potency [12]: inactive
- Potency [13]: inactive
- Potency [14]: inactive
- outcome [15]: inactive

SMILES: COC1=C(C2=C(OC)C(=O)c3cc4c(c(O)c3C2=O)C(=O)O[C@H](C)C4)C(=O)c2c(cc3c(c2O)C(=O)O[C@H](C)C3)C1=O
- Potency [2]: inactive
- Potency [3]: 5540 nM (active)
- Potency [4]: inactive
- outcome [16]: inactive
- Potency [17]: 1450 nM (active)
- Potency [18]: inactive
- Potency [5]: inactive
- Potency [6]: inactive
- outcome [7]: inactive
- outcome [8]: inactive [at 15.4 µM]
- Potency [9]: inactive
- Potency [13]: inactive
- Potency [14]: inactive
- outcome [15]: inactive
